Compounds with a hit are over-represented: about 19% of the library has one in this group of screens.
ELG1 repair inh: qHTS screen for small molecules that inhibit ELG1-dependent DNA repair in human embryonic kidney (HEK293T) cells expressing luciferase-tagged ELG1; HEK293T ELG1-luciferase reporter, luminescence, 16 h; DNA damage induced by 5-fluorouridine; Potency, µM (highest dose often 46.1 µM), inactives show top-dose activity change, negative = inhibition, usual class: inhibitors; 2.3% of 330,000 active; AID 504467, 2011; note: potency is the fitted concentration of half-maximal effect; nearly all actives have a fitted effect of over 55% in size
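Step one: seed 2,000 cells per well. Step two: pin-transfer compound or DMSO alongside 5-fluorouridine. Step three: incubate 16 hr, 37 °C, 5% CO2. Step four: add ONE-Glo, wait 30 min, read luminescence.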
IL-1B inflam inh: qHTS for Inhibitors of Inflammasome Signaling: IL-1-beta AlphaLISA Primary Screen; 4.7% of 360,000 active; activity change, % at 57.5 µM; THP-1 LPS/ATP IL-1B secretion, AlphaLISA, 16 h; hits give low values; in the data active = activity change below about -50%; inconclusive = mostly about -30% to -49%
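Secreted IL-1B measured by AlphaLISA bead assay after 16 h compound exposure of THP-1 cells; compounds (final up to 57.5 uM) added 1 h before LPS (250 ng/mL) and ATP (1.25 mM) stimulation; lower signal means less secretion.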
TDP1 cell CPT: qHTS for Inhibitors of human tyrosyl-DNA phosphodiesterase 1 (TDP1): qHTS in cells in presence of CPT; 12% of 420,000 active; chicken DT40 Tdp1-/-;hTDP1 cells + 20 nM CPT, ATP luminescence, 48 h; Potency, µM (top dose mostly 46.2 µM), for inactives: at the top dose activity change, negative = growth inhibition, usual class: inhibitors; note: potency is the fitted concentration of half-maximal effect; nearly all actives have a fitted effect of over 55% in size
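Chicken DT40 Tdp1-/- cells complemented with human TDP1, 400 cells/well, exposed to compounds plus 20 nM camptothecin for at least 48 h at 37 C; viability read as ATP content by CellTiter-Glo luminescence.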
DT40 TDP1 no CPT: qHTS for Inhibitors of human tyrosyl-DNA phosphodiesterase 1 (TDP1): qHTS in cells in absence of CPT. 15% of 420,000 active. DT40 Tdp1-/- hTDP1 cells, no CPT, ATP luminescence, 48 h. Potency, µM (titrated, usually from 46.2 µM), without a hit: top-dose activity change, negative = growth inhibition, actives largely listed as inhibitors; note: potency is the fitted concentration of half-maximal effect; nearly all actives have a fitted effect of over 55% in size
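Stably hTDP1-transfected Tdp1-null chicken DT40 cells were treated with library compounds minus camptothecin and grown for at least 48 hr at 37 °C, after which cellular ATP was quantified by luminescence.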
HT1080-NT tox: qHTS for induction of synthetic lethality in tumor cells producing 2HG: qHTS for the HT-1080-NT fibrosarcoma cell line | HT-1080-NT fibrosarcoma viability, CellTiter-Glo ATP luminescence, 48 h | Potency, µM (highest dose often 46.1 µM), without a hit: at the highest dose activity, negative = less viability, usual class: cytotoxic | 1.6% of 360,000 active | AID 686970, 2013;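 note: NT is the 2HG producing partner of a matched IDH1 knockdown line; potency is the fitted concentration of half-maximal effect; 0% = DMSO-treated cells and -100% = media-only wells without cells; nearly all actives have a fitted effect of over 55% in size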
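A 48-hour cytotoxicity screen used HT-1080-NT cells plated 2 hours before compound delivery. ATP-based CellTiter-Glo luminescence measured viability, normalized to DMSO and no-cell controls.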
HT1080 IDH1KD tx: qHTS for induction of synthetic lethality in tumor cells producing 2HG: qHTS for the HT-1080-IDH1KD cell line | HT-1080 IDH1 knockdown viability, ATP luminescence, 48 h | Potency, µM (doses to about 46.1 µM), for inactives: at the top dose activity, negative = toxicity, most hits filed as cytotoxic | 2% of 360,000 active | AID 686971, 2013;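 note: potency is the fitted concentration of half-maximal effect; 0% = DMSO wells and -100% = cell-free medium wells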
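After a 2 h attachment period, IDH1KD HT-1080 cells took pin-transferred compound for 48 h at 37 °C; ATP-based luminescence after 10 min room-temperature reagent incubation reported viability.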
Starred values were filed as active, the others as inactive; i = inactive; ? = inconclusive; . = no result shown; ! = not confirmed by another sample; [ ] = dose if it differs, or a comment. Unless noted, calls come from the whole dose curve; as a rule, active = well fitted curve in the direction sought with a large enough effect; inconclusive = small, poorly fitted or top-dose-only effect, or another doubt; inactive = no such curve, though single readings can be large; an effect the other way counts as inactive or inconclusive. Unless noted, % is set by controls: 0 for no effect and ±100 for the full control effect.

SMILES	ELG1 repair inh	IL-1B inflam inh	TDP1 cell CPT	DT40 TDP1 no CPT	HT1080-NT tox	HT1080 IDH1KD tx
Cc1ccc(NC(=O)c2cc(-c3ccc4c(c3)OCO4)on2)cc1	?	11	?	?	-12%	-7%
COc1ccc(Br)cc1/C=N/NC(=O)c1cc(Br)ccc1O	-1%	.	.	.	.	.
COc1ccc(N2CCN(CCCn3cnc4c(OC)ncnc43)CC2)cc1	.	23	3%	-1%	3%	7%
CCCCc1c(-c2ccccc2OC)ncn1CCc1ccccc1Cl	.	-62*	7.3µM*	15µM*	?	?
COc1ccc(Cc2nc3ccc(C(=O)N4CCC[C@H]4CO)cc3o2)cc1	-5%	3	?	-1%	1%	-1%
COc1ccc(-c2oc(=O)c3cc(OC)c(OC)cc3c2C#CCCO)cc1	16µM*	0	?	21µM*	-1%	-7%
O=C1COc2ccc(C(=O)CSc3nnc(Cc4ccccc4)o3)cc2N1	1%	19	-5%	4%	-2%	0%
COc1ccc(C(=O)NC(=S)NCc2ccco2)cc1	?	-4	?	?	4%	2%
CC(=O)c1c(C)nn(CC(=O)NC2CCCN(Cc3ccc(CC(C)C)cc3)C2)c1C (configuration not stated)	-28%	-28	21µM*	?	-16%	-23%
CC1CCN(CCCNC(=O)CCc2nnc3n(CCc4ccccc4)c(=O)c4ccccc4n23)CC1	?	?	?	16µM*	3%	29%
COc1ccc(NC(=O)C2CCCN2S(=O)(=O)c2cccs2)c([N+](=O)[O-])c1 (configuration not stated)	-15%	-12	21µM*	10µM*	-5%	-14%
COc1ccc(S(=O)(=O)N2CCOCC2)cc1NC(=O)CCNC(=O)c1ccc([N+](=O)[O-])cc1	?	-20	?	7.3µM*	-3%[9.24 µM]	5.8µM*
COc1ccc2[nH]c(C)c(CCNC(=S)Nc3ccc(F)cc3)c2c1	?	-30	16µM*	23µM*	-7%	5%
CCOc1ccc(NC(=O)C2CCN(S(=O)(=O)c3ccc4c(c3)NC(=O)C(C)S4)CC2)cc1 (configuration not stated)	?	22	?	?	-19%	-24%
Cc1ccccc1NC(=O)Nc1ccc2c(c1)CCC2	?	-6	-1%	-1%	0%	-3%
CC1=C(C(=O)OCCCCCl)C(c2cc3c(cc2Br)OCO3)NC(=O)N1 (configuration not stated)	?	-18	-27%	?	-16%	-9%
CC1C(=O)N(Cc2cn(CCC3OCCCO3)nn2)CCS(=O)(=O)N1Cc1ccc(-c2ccc(F)nc2)cc1 (configuration not stated)	.	28	?	13µM*	1%	1%
CC1(Cc2ccc(Cl)c(Cl)c2)C(=O)Nc2ccc(S(=O)(=O)NC3CCCCC3)cc21 (configuration not stated)	.	-17	?	?	?	?
COc1ccccc1N1CCN(C(=O)C2CCN(C(=O)c3ccc(C(C)(C)C)cc3)CC2)CC1	-7%	-8	?	?	-4%	-4%
COc1ccc(NC(=O)C2CCN(S(=O)(=O)c3ccc4c(c3)NC(=O)C(C)S4)CC2)cc1 (configuration not stated)	?	44	?	?	?	?
COc1ccc(C(=O)/C=C/C(=O)N(Cc2ccc(F)cc2)C(C(=O)NC2CCCCC2)c2ccncc2)c(O)c1 (configuration not stated)	18µM*	-64*	?	?	-4%	-10%
COc1ccc(NC(=O)CN(C)C(=O)c2ccc3[nH]c4c(c3c2)CC(C)CC4)cc1 (configuration not stated)	?	?	-19%	23µM*	-29%	-27%
CC1=C(C(=O)N(C(C)C)C(C)C)CC(CC(=O)NCCCN(C)C)C(=O)N1CCCN1CCCC1=O (configuration not stated)	.	20	-5%	3%	20%	18%
Cc1cccc(-n2ncc(C(=O)N3CCN(C4CCCCC4)CC3)c2C2CCN(C(=O)OC(C)(C)C)CC2)c1	.	.	16µM*	21µM*	.	.
CCCOc1ccc(C(=O)Nc2nc(C)c(Cc3ccc4c(c3)OCO4)s2)cc1	?	20	?	7.3µM*	-14%	?
CCOc1ccc(CNC(=O)c2ccccc2NC(=O)c2nsc3ccccc23)cc1	.	.	21µM*	18µM*	.	.

Compound activity from PubChem BioAssay.
